Rows were chosen to be rich in hits. Some 2.1% of all compounds tested hit in one or more screens of this group.
Abeta rescue – qHTS for compounds that reverse cellular toxicity of Amyloid beta (A-beta) peptide in yeast: Primary Screen | yeast expressing A-beta42, growth rescue, OD600, 48 h; response scale: 0% DMSO, 100% iron-clioquinol control | Potency, µM (highest dose often 46.1 µM), most hits filed as activators | hit rate 0.063% among 410,000 | AID 1347071, 2019; also: nearly all actives have a fitted effect of over 55% in size
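Yeast A-beta toxicity model in growth medium with pinned compounds, 48 h at 30 C; growth read as absorbance at 600 nm. Normalized to FeCl3/clioquinol equimolar mix (positive) and DMSO (negative).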
TDP-43 yeast inh – qHTS of TDP-43 Inhibitors | hit rate 1.8% among 410,000 | Potency, µM (series often up to 46.1 µM), for the others: at the top dose growth rescue (activation), hits mostly activators | TDP-43 expressing yeast growth rescue, BacTiter-Glo, 24 h | AID 652104, 2013; also: % of control where 0% means no effect; nearly all actives have a fitted effect of over 50% in size
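Galactose-induced TDP-43 yeast, OD600=0.02, compound pinned; 24 hr, 30 deg C; BacTiter-Glo luminescence for growth. Inhibitors of TDP-43 toxicity read as activators.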
aSyn yeast inh – qHTS of alpha-syn Inhibitors; Yeast expressing alpha-synuclein, growth rescue, BacTiter-Glo, 24 h; Potency, µM (titrated, usually from 46.1 µM), inactives show at the highest dose growth rescue (activation), usual class: activators; hit rate 0.14% among 370,000; AID 652106, 2013; also: % of control where 0% means no effect; nearly all actives have a fitted effect of over 65% in size
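Screening used galactose-induced yeast with toxic alpha-synuclein levels, exposed to compound for 24 hr at 30 deg C. Cell growth, read with BacTiter-Glo luminescence, gave the measured signal.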
FUS suppressor – qHTS for Suppressors of FUS Proteinopathy: Primary screen using FUS-linked yeast assay | S. cerevisiae FUS-expressing, growth rescue, OD600, 24 h | Potency, µM (titrated, usually from 76.6 µM), most hits filed as activators | hit rate 0.24% among 390,000;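 also: plate controls were DMSO vehicle for no effect and reference control for full effect; nearly all actives have a fitted effect of over 55% in size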
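FUS-expressing yeast, raffinose-pregrown, induced in 2% galactose minimal medium at OD 0.005; compounds in a dilution series, 24hr at 30C. Growth restoration read as absorbance at 600 nm. CP55940 positive control, DMSO negative.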
* marks the source's active call; other numbers are inactive results; i = inactive; u = inconclusive; x = not tested or not shown; [ ] = remark or other dose. Calls follow the shape of the dose curve; as a rule, active = well fitted curve in the direction sought with a large enough effect; inconclusive = small, poorly fitted or top-dose-only effect, or another doubt; inactive = no such curve, though single readings can be large; an effect the other way counts as inactive or inconclusive. Potency is read from the fitted curve at half-maximal effect.

SMILES | Abeta rescue | TDP-43 yeast inh | aSyn yeast inh | FUS suppressor
CCCn1nnc(NC(=O)c2ccc(-c3cccc(Cl)c3)o2)n1 | i | 12.6µM* | 6.1% | i
CC(C)(C)c1cc(NS(=O)(=O)c2ccc(Br)s2)no1 | i | 22.4µM* | -14.6% | i
O=C(OCC#CCSc1nnc(-c2cccc3ccccc23)o1)c1sccc1Cl | x | x | x | i
COc1cc2c(cc1OC)C(COc1ccc(F)cc1)N(C(=O)c1cccc(F)c1)CC2 (configuration not stated) | i | 35.5µM* | 8.8% | i
O=C(CCl)N1c2ccccc2SCC1c1ccccc1 (configuration not stated) | i | 7.94µM* | -1.7% | i
CCC(=O)N1CCc2cc(Br)c(S(=O)(=O)NCc3ccccc3OC)cc21 | x | x | x | i
O=C(Nc1ccc(Cl)cc1)c1ccc(OCC2CCCO2)cc1 (configuration not stated) | i | 12.4% | -9.3% | i
C=CCn1c(COc2ccccc2)nc2ccccc21 | 20µM* | -10.8%[1.82 µM] | 13.6% | i
O=C(COc1cccc(Cl)c1)N1CCC(c2nc3ccccc3o2)CC1 | i | 28.2µM* | x | i
S=c1[nH]nc2ccc3ccccc3n12 | i | 12.6µM* | -0.5% | i
Cc1ccc(NC(=O)c2ccc(CS(=O)(=O)Cc3ccccc3C)o2)c(C)c1 | x | x | x | i
Cc1nn2c(=O)cc(COC(=O)c3ccc(NC(=O)COc4ccccc4F)cc3)nc2s1 | i | 5.8% | x | i
COc1ccc(Cc2nnc(SCc3ccc([N+](=O)[O-])cc3)o2)cc1 | i | 17.8µM* | 6.5% | i
COCCCNC(=O)C1CCN(S(=O)(=O)c2ccc3[nH]c(=O)oc3c2)CC1 | x | x | x | i
Cc1nnc(NC(=O)Cc2ccc(OCc3c(C)noc3C)cc2)s1 | i | -5.6% | -2.3% | 14.1µM*
Cc1c(C)n(C)c2ccc(C(=O)N3CCN(c4ccccc4)CC3)cc12 | i | 15.8µM* | 6.9% | i
S=C(NCCN1CCOCC1)N1CCN(c2cccc(Cl)c2)CC1 | i | -18.2% | -0.8% | i
NC(=O)C1CCN(c2ncc(Br)s2)CC1 | x | x | x | i
CCOC(=O)/C=C/c1cnn(-c2ccccc2)c1 | i | 13.3% | 0.0% | x
O=C(c1ccc(CS(=O)(=O)c2c(Cl)cccc2Cl)o1)N1CCN(c2ccccc2)CC1 | i | 29.3% | x | 28.2µM*
CCOc1cccc(NC(=O)C2CC(=O)N(CC)C(=Nc3ccc(F)cc3)S2)c1 (configuration not stated) | u | 22.4µM* | u | i
CC(C)N1CCCCC(NC(=O)c2cccc(F)c2)C1=O (configuration not stated) | x | x | x | i
Cc1ccc(-c2nn3c(-c4ccc(C)cc4)nnc3c3ccccc23)cc1 | i | 16.1% | x | i
Cc1ccc(CN2CCCCC(NC(=O)c3ccccc3)C2=O)cc1 (configuration not stated) | x | x | x | i
COc1cccc(CNC(=O)CSCc2cnn(-c3ccccc3)c2-n2cccc2)c1OC | i | u | 20.8% | i
SMILES | Abeta rescue | TDP-43 yeast inh | aSyn yeast inh | FUS suppressor
O=C1C=C(NC2=CC3OC(c4ccccc4)OCC3OC2=O)CCC1 (configuration not stated) | i | 12.6µM* | 17.8µM* | x
N#Cc1c(N)nc2c(c1-c1ccc(Br)s1)CCCC2 | i | 11.5% | -1.8% | x
CCc1ccc(S(=O)(=O)NCCc2csc3nc(-c4ccccc4)nn23)s1 | i | 22.4µM* | x | i
Cc1ccc(N2CCN(Cc3nnc(-c4ccccc4F)o3)CC2)c(C)c1 | i | 16.8% | x | i
Cc1ccc(S(=O)(=O)N2CCN(c3nc(-c4cccs4)nc4nc[nH]c34)CC2)cc1 | x | x | -10.3% | x
CCOC(=O)Cc1csc(NC(=O)c2ccc(NC(C)=O)cc2)n1 | i | -4.8% | -8.9% | i
